Here are results for seven molecules from PubChem BioAssay (NCI).

This is part of a sample that, as a whole, favours compounds with a hit. Of some 83,000 tested, about 20% had one in any assay.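 Percent growth is the endpoint: 0 to 100 indicates growth inhibition (40 means 60% inhibition), 0 means no net growth, and negative values indicate cell death.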 A number with no mark means an inactive call. Activity calls are given as the source filed them. How the source made its calls: active means growth percent below 10; inactive means the rest.

Some test systems named below: SK-MEL-2 melanoma; EKVX NSCLC; SN12C renal; UO-31 renal; TK-10 renal; ACHN renal; CAKI-1 renal; A498 renal; CCRF-CEM leukemia; MOLT-4 leukemia; RPMI-8226 leukemia; OVCAR-8 ovarian; OVCAR-5 ovarian; OVCAR-4 ovarian; SK-OV-3 ovarian; IGROV1 ovarian; HS 578T breast; NCI/ADR-RES ovarian; OVCAR-3 ovarian; SR leukemia.
Test in all cases: NCI-60 one-dose screen, 48 h (100 = growth as untreated, 0 = no growth, -100 = all killed)
Conditions in all cases: 10 µM unless noted

Take `O=C(CCCCCCN1CC(=O)N2[C@H](c3ccc(Cl)cc3)c3[nH]c4ccccc4c3C[C@@H]2C1=O)NO`: the growth in the assay on SK-MEL-2 melanoma was 66.1%; with EKVX NSCLC, 65.7%; in the assay with SN12C renal, 63.1%; in the assay on UO-31 renal it was 57.9%; with TK-10 renal it was 55.8%; in the assay on ACHN renal, 84.4%. In addition, the growth was 65.2% in the assay with CAKI-1 renal; 78.9% with A498 renal; 25.7% with CCRF-CEM leukemia; 4.87% (active) with MOLT-4 leukemia; 24.5% in the assay on RPMI-8226 leukemia; 51.8% in the assay on OVCAR-8 ovarian. Also, the growth with OVCAR-5 ovarian was 59.5%; in the assay with OVCAR-4 ovarian it was 74.3%; with SK-OV-3 ovarian, 62.9%; with IGROV1 ovarian, 33.5%; with HS 578T breast, 63.7%; in the assay with NCI/ADR-RES ovarian it was 90.2%.

As for `O=S(=O)(NCCCNc1nccc(-c2c(-c3cccc(F)c3)nc3occn23)n1)c1ccc(F)cc1`, the growth with SK-MEL-2 melanoma was 55.5%; with EKVX NSCLC, 54.3%; in the assay on SN12C renal it was 51.2%; in the assay with UO-31 renal it was 31.4%; in the assay with TK-10 renal, 56.7%; in the assay with ACHN renal, 46%. Further, the growth in the assay with CAKI-1 renal was 37.1%; in the assay with A498 renal, 45.7%; in the assay with CCRF-CEM leukemia it was 31.9%; in the assay with MOLT-4 leukemia, 8.3% (active); in the assay on RPMI-8226 leukemia, 37.3%; in the assay with OVCAR-8 ovarian it was 30.1%. Also, the growth was 89.9% in the assay on OVCAR-5 ovarian; 37% in the assay on OVCAR-4 ovarian; 54.5% in the assay with SK-OV-3 ovarian; 24.5% in the assay on IGROV1 ovarian; 55.3% in the assay on OVCAR-3 ovarian; 59% in the assay with HS 578T breast. Also, the growth in the assay with NCI/ADR-RES ovarian is 42.4%.

As for `COc1ccc2c(c1)CCc1[nH]nc(-c3cc(OC)c(OC)c(OC)c3)c1-2`, the growth in the assay on SK-MEL-2 melanoma was 31.1%; with EKVX NSCLC, 33.7%; with SN12C renal, 31.9%; in the assay with UO-31 renal, 13.8%; in the assay on TK-10 renal, 50.1%; in the assay with ACHN renal, 25.4%. The growth with CAKI-1 renal was 26%; in the assay on A498 renal it was -9.65% (active); in the assay with CCRF-CEM leukemia, 0.932% (active); in the assay on SR leukemia, -26.2% (active); in the assay on RPMI-8226 leukemia, 22.3%; in the assay on OVCAR-8 ovarian, 7.98% (active). Also, the growth was 56% in the assay with OVCAR-5 ovarian; 45.3% with OVCAR-4 ovarian; -7.59% (active) in the assay on SK-OV-3 ovarian; 25.5% with IGROV1 ovarian; 1.01% (active) in the assay with OVCAR-3 ovarian; 23% in the assay with HS 578T breast. Further, in the assay with NCI/ADR-RES ovarian, the growth was 0.961% (active).

As to `C=C1C(=O)O[C@H]2[C@H]1CC/C(COC(=O)/C=C\C(=O)NCc1ccc(Cn3c(=O)sn(CCCCC)c3=O)cc1)=C\CC[C@@]1(C)O[C@@H]21`, the growth was 87.6% in the assay with SK-MEL-2 melanoma; 98% with EKVX NSCLC; 71% with SN12C renal; 60.7% in the assay with UO-31 renal; 57.4% in the assay with TK-10 renal; 46.9% in the assay with ACHN renal. Besides, the growth with CAKI-1 renal is 66.6%; in the assay on A498 renal, 100%; with CCRF-CEM leukemia, 4.56% (active); with SR leukemia it was 59.7%; in the assay with RPMI-8226 leukemia it was 8.85% (active); in the assay on OVCAR-8 ovarian, 84.5%. The growth with OVCAR-5 ovarian is 89%; with OVCAR-4 ovarian it was 84.6%; with SK-OV-3 ovarian it was 111%; in the assay on IGROV1 ovarian, 58%; in the assay with OVCAR-3 ovarian, 36%; in the assay on HS 578T breast, 98.2%. For the same molecule, in the assay with NCI/ADR-RES ovarian, the growth is 98.8%.

With `NC(=O)c1cccc([C@@H]2O[C@H](CO)[C@@H](O)[C@H]2O)c1`, the growth is 103% with SK-MEL-2 melanoma; 99% in the assay on EKVX NSCLC; 94.1% in the assay on SN12C renal; 52.1% with UO-31 renal; 55.5% in the assay with TK-10 renal; 93.1% in the assay on ACHN renal. Moreover, the growth is 80.9% in the assay with CAKI-1 renal; 11% in the assay on CCRF-CEM leukemia; -1.79% (active) with MOLT-4 leukemia; 84% with SR leukemia; -25.7% (active) with RPMI-8226 leukemia; 9.76% (active) in the assay with OVCAR-8 ovarian. Also, the growth was 102% in the assay with OVCAR-5 ovarian; -20.6% (active) in the assay with OVCAR-4 ovarian; 28.7% in the assay with SK-OV-3 ovarian; 110% with IGROV1 ovarian; 5.46% (active) with HS 578T breast; 23.8% with NCI/ADR-RES ovarian.

`COc1ccc(C(=O)Cn2c(C(=O)c3ccc(OC)cc3)nc3ccccc32)cc1`: the growth is 88.4% in the assay with SK-MEL-2 melanoma; 73.3% in the assay on EKVX NSCLC; 41% in the assay with SN12C renal; 35.4% in the assay on UO-31 renal; 51.5% in the assay on TK-10 renal; 43.8% in the assay with ACHN renal. The growth with CAKI-1 renal was 25.4%; in the assay on CCRF-CEM leukemia, 0.632% (active); in the assay with MOLT-4 leukemia it was 15.6%; in the assay with SR leukemia it was 16.4%; with RPMI-8226 leukemia it was -7.09% (active); with OVCAR-8 ovarian it was 31.3%. The growth with OVCAR-5 ovarian was 56.9%; in the assay on OVCAR-4 ovarian it was 47.6%; in the assay with SK-OV-3 ovarian, 67.1%; with IGROV1 ovarian it was 26.9%; in the assay with OVCAR-3 ovarian, -10.4% (active); in the assay on HS 578T breast, -12% (active). For the same molecule, in the assay with NCI/ADR-RES ovarian, the growth was -24.1% (active).

Turning to `Cc1ccc(S(=O)(=O)OCCCOS(=O)(=O)c2ccc(C)cc2)cc1`, the growth in the assay on SK-MEL-2 melanoma was 101%; with EKVX NSCLC, 99.7%; in the assay on SN12C renal, 98.1%; with UO-31 renal, 71.3%; with TK-10 renal it was 109%; in the assay on ACHN renal, 96%. The growth in the assay with CAKI-1 renal was 68.3%; in the assay on CCRF-CEM leukemia, 79.1%; with MOLT-4 leukemia, 62.5%; with SR leukemia it was 82.4%; with RPMI-8226 leukemia it was 76.2%; in the assay with OVCAR-8 ovarian it was 90%. For the same molecule, the growth is 125% in the assay with OVCAR-5 ovarian; 115% in the assay on SK-OV-3 ovarian; 76.1% in the assay on IGROV1 ovarian; 107% in the assay with OVCAR-3 ovarian; 99.8% in the assay with HS 578T breast; 116% in the assay with NCI/ADR-RES ovarian.
